High-throughput results: PubChem, ICCB-Longwood Screening Facility, Harvard Medical School
Only some compounds are listed: those with a hit (about 1.4% of all), similar ones and a draw of the others.
MenB inh: M. tuberculosis MenB inhibitors, primary screen, biochemical, absorbance | inhibition, % (no concentration beside the values) | 1,4-dihydroxy-2-naphthoyl-CoA synthase (Mycobacterium tuberculosis (strain ATCC 25618 / … | actives 0.43% (n = 100,000) | MenB enzyme assay, absorbance read-out; in the data active = inhibition above about 21%, passing the limit was not always enough
Target sequence (P9WNP5 whole entry, looked up): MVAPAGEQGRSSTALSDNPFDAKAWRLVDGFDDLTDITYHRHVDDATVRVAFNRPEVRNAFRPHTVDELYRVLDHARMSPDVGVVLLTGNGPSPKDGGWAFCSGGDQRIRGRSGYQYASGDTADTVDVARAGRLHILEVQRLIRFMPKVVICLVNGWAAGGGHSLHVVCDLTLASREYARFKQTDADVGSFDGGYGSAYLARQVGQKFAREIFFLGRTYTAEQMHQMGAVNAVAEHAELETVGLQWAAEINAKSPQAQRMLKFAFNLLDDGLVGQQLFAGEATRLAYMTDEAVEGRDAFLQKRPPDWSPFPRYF
Mtb MbtI inh: MbtI salicylate synthase inhibitors, primary screen, biochemical, fluorescence intensity; P9WFX0; purified MbtI enzyme, fluorescence intensity read-out; inhibition, % (no concentration beside the values); actives 0.89% (n = 100,000); AID 493033, 2011; in the data active = inhibition mostly above about 56%, no sharp cut-off; inactive = mostly below about 77%
Polio RdRp inh: poliovirus RdRp elongation inhibitors, primary screen, biochemical, fluorescence polarization, total intensity. Genome polyprotein (Poliovirus type 1 (strain Mahoney)), P03300. poliovirus polymerase elongation; hits give low values. % elongation, % (compound at 16.7 µg/mL). actives 0.66% (n = 150,000). AID 588519, 2011; in the data active = % elongation below about 90%
Of the large screens only hits and unclear results are named; the others gave an inactive call; ! = not active in a repeat.

O=C1CCN(C(=O)/C=C/c2ccccc2)c2ccccc21	none
COc1ccc(NC(=O)c2cnc(SC)nc2)cc1	none
Cc1noc(C)c1-n1sc(=O)n(CC2CC2)c1=O	Mtb MbtI inh 99
S=c1nccc(-c2ccccc2)[nH]1	Polio RdRp inh 83
COc1ccc2c(c1)-c1nc(/N=C/c3ccc(C)o3)sc1CC2	Mtb MbtI inh 82
CCC(C)CCCNc1n[nH]c(=S)s1 (configuration not stated)	Mtb MbtI inh 98
O=C(Nc1ccc(N2C(=O)C=CC2=O)cc1Cl)c1ccco1	Mtb MbtI inh 96
O=C(Nc1sc2c(c1C(=O)Nc1cccc(Cl)c1)CCCC2)c1cccs1	Polio RdRp inh 77 (no result: MenB inh, Mtb MbtI inh)
CCCOc1ccc(S(=O)(=O)n2cc(Br)c(=O)[nH]c2=O)cc1	Mtb MbtI inh 81.7 (no result: MenB inh, Polio RdRp inh)
Cc1ccc2nc(COc3cccc(NC(=O)COc4ccc(F)cc4)c3)cc(=O)n2c1	none (no result: MenB inh, Mtb MbtI inh)
O=C(O)CCSC1CC(=O)N(c2ccc(F)cc2)C1=O (configuration not stated)	none
CC(/C(=N/O)c1ccccc1)N1CCC(O)O1 (configuration not stated)	none
Nn1c(SCc2cccc(Br)c2)nnc1-c1ccccc1	none
Cc1cccc(Cl)c1-n1sc(=O)n(CC2CC2)c1=O	Mtb MbtI inh 72
CCO/C=C1/C(=O)N(Cc2ccc(OC)cc2)C(=O)c2ccccc21	Polio RdRp inh 36
CN(C)/N=C/C=C1\CC/C(=C\c2ccccc2)C1=O	none
Clc1nc(Cl)nc(NNc2nc(Cl)nc(Cl)n2)n1	MenB inh 34
COc1nncc(-c2cnnc(SC)n2)n1	Polio RdRp inh 15 (no result: Mtb MbtI inh)
Nc1cc(N)nc(SCc2ccccc2C(F)(F)F)n1	none
O=C(COC(=O)c1ccc(-n2cnnn2)cc1)Nc1cc(-c2ccccc2)nn1-c1ccccc1	none
NC(=O)COc1ncnc2ccc(Br)cc12	none
Cc1nnc(C)c2c(C)n(-c3ccc4c(c3)OCO4)c(C)c12	none
CCn1c(=O)c2sccc2n2c(CCCC(=O)N3CCN(c4ccccc4OC)CC3)nnc12	none (no result: MenB inh, Mtb MbtI inh)
Cc1noc(C)c1CC(=O)N1CCC2CCCCC2C1 (configuration not stated)	none
O=S(=O)(c1ccc(=S)[nH]c1)N1CCCCCC1	Mtb MbtI inh 94.8
COc1cccc(C(=O)OCC(=O)NCc2ccccc2)c1	none
COc1ccc(NC(=O)CN(c2ccc(C)cc2)S(=O)(=O)c2cccs2)cc1OC	none (no result: MenB inh, Mtb MbtI inh)
COc1ccc2c(c1)c1nc(N(C)C)nc3c1n2CCN3C	Polio RdRp inh 6.0
CCn1c(=O)c2ccccc2n(CC(N)=O)c1=O	none
CCc1ccccc1NC(=S)N(Cc1ccco1)C(C)c1ccco1 (configuration not stated)	none
O=C1C2CCCC2=NN1c1ccccc1 (configuration not stated)	Mtb MbtI inh 59
CC(C)Sc1nc(-c2cccs2)cc(C(F)(F)F)c1C#N	none
O=C(COC(=O)c1ccc(Cl)cc1)NC1CC1	none
COc1ccc2c(c1)CCc1sc(/N=C/c3ccc(C)cc3)nc1-2	none
O=C(CCN1C(=O)c2ccccc2C1=O)OCc1ccco1	Polio RdRp inh 90
CSc1sc(C(=O)Sc2ccccc2)cc1S(=O)(=O)C(C)C	Polio RdRp inh 82
Cc1ccc(Cl)cc1N1CCN(CCCNC(=O)C2COc3ccccc3C2)CC1 (configuration not stated)	none (no result: MenB inh, Mtb MbtI inh)
CCCCCCCc1c(C#N)c(N)[nH]c(=S)c1C#N	Mtb MbtI inh 97, Polio RdRp inh 69
O=C(O)c1ccccc1C(=O)NCCc1ccccc1	none
CCCNc1nc(Cl)nc(Cl)n1	none
COc1ccc(NC(=O)CC2CCCC2)c(S(=O)(=O)N2CCCCC2)c1	none
CCc1oc2ccccc2c1C(=O)c1ccc(OC(C)=O)cc1	none (no result: Mtb MbtI inh)
Nc1sc2c(c1C(=O)Nc1cccc(Cl)c1)CCCCC2	none (no result: Mtb MbtI inh)
COc1ccc(/C=N/NC(=S)Nc2c(C)n(C)n(-c3ccccc3)c2=O)cc1OC	none
Cc1cc(OCC(O)CNC(C)(C)C)ccc1Cl (configuration not stated)	none
CN1CCN(NS(=O)(=O)c2ccc(Br)s2)CC1	none
O=C(Cc1ccccc1)Nc1sc2c(c1C(=O)Nc1ccc(Cl)cc1)CCCC2	Polio RdRp inh 71 (no result: MenB inh, Mtb MbtI inh)
COc1ccc(-c2nc(SCC(N)=O)c3c(=O)n(C)c(=O)n(C)c3n2)cc1	none
CCc1cnc(/N=C/N(C)C)nc1-c1c(F)cccc1F	none
N#Cc1c(N)nc2sc3c(O)cc(=O)[nH]c3c2c1-c1ccc(Cl)cc1	none
COc1ccc(Cn2ccnc2SCC(=O)Nc2ccc(C)cc2C)cc1	none (no result: MenB inh, Mtb MbtI inh)
CCOC(=O)c1sc(N)c(C#N)c1COC(=O)C1Cc2ccccc2CN1S(C)(=O)=O (configuration not stated)	none
O=C(CSc1nc2ccccc2s1)c1ccc(O)cc1O	none
C=CCN1C(=O)C(C)(C)S/C1=N\S(=O)(=O)c1ccc(C)cc1	none
Oc1ccc(O)c([S+]2CCCCC2)c1	none (no result: Mtb MbtI inh)
COC(=O)c1c(-c2cccs2)csc1NC(=O)c1ccc(C(C)(C)C)cc1	Polio RdRp inh 77.0 (no result: MenB inh, Mtb MbtI inh)
O=C(O)C1C2C=CC(C2)C1C(=O)NCc1ccccc1F (configuration not stated)	none
Cc1c(F)cccc1NC(=O)CCCCCC1NC(=O)NC1C (configuration not stated)	none
Cc1nc(-c2cccs2)cs1	none (no result: MenB inh)
Cc1cc(C)n(C(C)CNC(=O)c2ccccc2)n1 (configuration not stated)	none
ONC=NCc1ccccc1OC(F)(F)F	MenB inh 34
Cn1cnnc1SCc1ccc(C(=O)n2ncc(C#N)c2N)cc1	Polio RdRp inh 88
O=C(OCc1cc(=O)oc2cc(O)ccc12)c1cc(Br)ccc1O	none
CC(=O)NC(CSCc1ccccc1)C(=O)O (configuration not stated)	none (no result: MenB inh)
S=c1[nH]nc(SCc2ccccc2)s1	Mtb MbtI inh 87
CCCCS(=O)(=O)Nc1cccc(O)c1	none
CN(C)c1nc2ccccc2n2cnnc12	none
Cc1ccc(C(=O)CC2(O)C(=O)N(CCc3ccccc3)c3ccc(Cl)cc32)cc1 (configuration not stated)	none (no result: MenB inh, Mtb MbtI inh)
CCOC(=O)c1nnn(-c2nonc2-n2cccc2)c1C	none
CC1SC(=S)N(c2ccccc2)C1=O (configuration not stated)	none
O=C(CC(Sc1ccc(Br)cc1)C(=O)O)c1ccc(Cl)cc1 (configuration not stated)	Polio RdRp inh 85.0 (no result: Mtb MbtI inh)
Cc1c(C(=O)N2CCOCC2)oc2c1-c1nn(CC(=O)NCc3cccc(F)c3)cc1CC2	Polio RdRp inh 84 (no result: MenB inh, Mtb MbtI inh)
O=c1[nH]c(=O)n(S(=O)(=O)c2ccc(F)cc2)cc1F	none
CC(=NCCSCc1nc[nH]c1C)c1c(C)[nH]n(-c2nc3ccccc3s2)c1=O	none
CCc1ccc(C=C2C(=O)N(C)C(=O)N(C)C2=O)cc1	none
COC(=O)c1c(-c2cccs2)csc1NC(=O)c1ccc(Cl)cc1	Polio RdRp inh 67.0 (no result: MenB inh, Mtb MbtI inh)
Cc1[nH]c(=S)sc1CC(=O)NC1CCCCC1C (configuration not stated)	Mtb MbtI inh 84
CCOC(=O)N1CCN(C(=O)/C=C2\Sc3ccccc3NC2=O)CC1	none
Cc1ccccc1Cn1c(CCCO)nc2ccccc21	none (no result: MenB inh)
CCN(C(=O)c1cccc(S(=O)(=O)N2CCCC2)c1)c1nc2c(C)cccc2s1	none
O=C(O)/C=C/c1ccc(OCc2cn3ccccc3n2)cc1	none
Clc1ccc2c(c1)CCN2	MenB inh 36
CC(C)c1cc(C(=O)Nc2ccc3c(c2)OCCCO3)c2cnn(C(C)C)c2n1	none
